# Measured values published in PubChem BioAssay AID743279 (National Center for Advancing Translational Sciences (NCATS), 2014).
# In all, about 360,000 compounds went through this assay and about 17,000 (4.7%) were called active. Another 5% or so got no clear call; they are omitted. This is one part of a sample in which actives are shown more often than they occur. Cut-off read from the data, not from the text of the source: active = activity change below about -50%; inconclusive = mostly about -30% to -49%; inactive = weaker than that.
# Experiment: qHTS for Inhibitors of Inflammasome Signaling: IL-1-beta AlphaLISA Primary Screen
# Conditions: THP-1 LPS/ATP IL-1B secretion, 16 h; at 57.5 µM, active compounds read low
# Outline: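 THP-1 cells pretreated 1 hr with compounds (up to 57.5 uM final), then stimulated with LPS (250 ng/mL final) plus ATP (1.25 mM final); secreted IL-1B measured by AlphaLISA after 16 hr, decreased signal indicating inhibition.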
# % is set by controls: 0 for no effect and ±100 for the full control effect.
row,SMILES,activity change
1,CN(c1ccccc1)S(=O)(=O)c1ccc(C(=O)NCc2cccnc2)cc1,12% (inactive)
2,O=C(O)c1ccccc1/C=N/Nc1ccc(S(=O)(=O)Nc2ccc(Cl)cc2)cc1[N+](=O)[O-],12.8% (inactive)
3,Nc1scc(-c2ccncc2)c1Cl,-0.276% (inactive)
4,CCN1C(=O)[C@H]2[C@@H](c3ccccc3)N[C@]3(CCCN(Cc4ccc(C)cc4)C3=O)[C@H]2C1=O,-7.34% (inactive)
5,COc1ccc(-n2cnnc2SCC(=O)Nc2cccc(S(N)(=O)=O)c2)cc1,23.2% (inactive)
6,Cc1ccc(C(=O)/C=C/Nc2ccc(S(=O)(=O)Nc3onc(C)c3C)cc2)cc1,31.6% (inactive)
7,C/C(=N\NC(=O)Cc1ccc(Cl)cc1)c1ccccn1,-103% (active)
8,Cc1cccc(C)c1NC(=S)N1CCCCCC1,5.87% (inactive)
9,COC(=O)C1NN=C(C(=O)c2ccc(Br)cc2)C1c1cccc(Br)c1 (centres undefined),19.6% (inactive)
10,OCCN1CCN(c2nnc(-c3ccccc3)c3ccccc23)CC1,23.6% (inactive)
11,COc1ccc(CN2CCN(Cc3cn(C)nc3-c3ccccc3)CC2CCO)c(C)c1C (centres undefined),-57.9% (active)
12,COc1ccccc1NC(=O)CC(NCCN(C)C)C(=O)O (centres undefined),12.6% (inactive)
13,COc1ccc(Cl)cc1N(CC(=O)N/N=C/c1ccc(OCC(N)=O)cc1)S(C)(=O)=O,34.5% (inactive)
14,COc1cc(C(=O)OC(C)C(=O)NCC2CCCCC2)cc(NC(=O)c2ccco2)c1OC (centres undefined),-6.5% (inactive)
15,COCC(=O)Nc1c(C(=O)N2CCCC2)oc2ccccc12,-21% (inactive)
16,OC[C@@H]1CN(Cc2ccc(F)cc2)C[C@H](n2cnc3c(NC4CCCC4)ncnc32)O1,0% (inactive)
17,O=C(Cn1ccc2cc(S(=O)(=O)N3CCCC3)ccc21)NCc1ccccc1,14.2% (inactive)
18,COc1ccc(C2CC(c3cccs3)=Nc3ccccc3S2)cc1OC (centres undefined),-56.2% (active)
19,C[C@@H]1CN([C@@H](C)CO)C(=O)CCCn2nncc2CO[C@H]1CN(C)Cc1ccc(C(F)(F)F)cc1,14.2% (inactive)
20,CS(=O)(=O)N1CCCCC1c1cc(C(=O)NCc2ccccc2)no1 (centres undefined),-18.8% (inactive)
21,CC1(C(=O)NCC2CCOCC2)Cc2c(-c3cccc(C(N)=O)c3)ccnc2O1 (centres undefined),40.9% (inactive)
22,Cn1ncc(Br)c1C(=O)NC1CCCC1,-17.3% (inactive)
23,CC(=O)Nc1ccc(Nc2cc(C)nc(Nc3ccc(NC(C)=O)cc3)n2)cc1,0.0358% (inactive)
24,COc1ccc(C2(C)ON(c3ccccc3C(F)(F)F)C2=O)cc1 (centres undefined),-62.1% (active)

row,SMILES,activity change
1,Cn1cnnc1Sc1ccc(CN2CCN(C3CCCC3)C(CCO)C2)o1 (centres undefined),0.321% (inactive)
2,O=C(C[n+]1ccc2c(c1)nnn2-c1ccccc1)c1ccc(Cl)cc1,-56.5% (active)
3,CCCCc1ccc(NC(=O)NCc2cccnc2)cc1,-8.19% (inactive)
4,COc1ccccc1CNC(=O)c1cc(-c2cc(Cl)ccc2C)n[nH]1,-16.3% (inactive)
5,O=C(OCc1cn([C@H]2C[C@H](c3ccccc3)N(C(=O)c3cccs3)C[C@@H]2O)nn1)c1ccccc1,9.57% (inactive)
6,CSCCC(NC(=O)c1ccccc1)C(=O)N1CCCCCCC1 (centres undefined),-20.8% (inactive)
7,OC[C@H]1O[C@@H](c2nc(-c3nc(-c4ccc(F)cc4)no3)cs2)[C@H](O)[C@@H](O)[C@H]1O,2.39% (inactive)
8,CN1C[C@@H](CO)O[C@@H](n2cnc3c(N4CCN(CCO)CC4)ncnc32)C1,23.3% (inactive)
9,c1ccc(CNc2ncnc3[nH]ncc23)cc1,31.4% (inactive)
10,Cc1ccc(CS(=O)Cc2ccc(C(=O)N3CCOCC3)o2)cc1 (centres undefined),41.9% (inactive)
11,CCOC(=O)C1=NOC(Cn2cc(C(C)=O)c(=O)[nH]c2=O)C1 (centres undefined),-0.897% (inactive)
12,CCCNC(=O)C1(C)CCN(C(=O)c2cc(F)ccc2C)C1 (centres undefined),34.1% (inactive)
13,CC(O)CNCCOc1cccc(Oc2ccccc2)c1 (centres undefined),-29% (inactive)
14,CN(CC(=O)NC1CCCCC1)S(=O)(=O)c1ccc(Br)s1,2.52% (inactive)
15,CC(C)(C)c1ccc(/C=C/C(=O)Nc2ncccn2)cc1,0% (inactive)
16,O=C(C[C@H]1CC[C@@H](NC(=O)c2ccncc2)[C@@H](CO)O1)NCC1CC1,0.19% (inactive)
17,COc1cccc(NC(=O)CCc2nnc3ccc(N4CCC(C)CC4)nn23)c1,-6.48% (inactive)
18,CSc1ccc(CN2C(=O)NC3(CCCCCC3)C2=O)cc1,-60.4% (active)
19,O=C(O)c1ccccc1Cc1ccc(F)c2ccccc12,47.2% (inactive)
20,CSc1cccc(NC(=S)N(Cc2ccccc2)Cc2ccccn2)c1,-6.44% (inactive)
21,CCCCCCNC(=O)O[C@H]1CN(C(=O)OC(C)C)N(C(=O)OC(C)C)[C@@H]2CN(S(=O)(=O)c3ccc(C)cc3)C[C@]12O,-63.8% (active)
22,Cc1cccn2c(=O)c(/C=C(\C#N)S(=O)(=O)c3ccc(Cl)cc3)c(N3CCC(C(N)=O)CC3)nc12,0% (inactive)
23,O=C(NC(Cc1c[nH]c2ccccc12)C(=O)N/N=C/c1ccc(Br)cc1)c1cccs1 (centres undefined),-61.1% (active)
24,Cc1cc(NC(=O)/C=C/C(=O)N(c2ccccc2C)C(C(=O)NC2CCCC2)c2ccc(F)cc2)no1 (centres undefined),-95.1% (active)

row,SMILES,activity change
1,CC(=O)OCCN(CCCn1c(-c2ccncc2)nc2ccccc21)c1nc(-c2ccc(C)cc2)cs1,14.2% (inactive)
2,CCn1cc(C(=O)NCC2CCCO2)c(=O)c2cc(S(=O)(=O)N3CCCCC3)ccc21 (centres undefined),-22.1% (inactive)
3,O=S(=O)(Cc1cc(Sc2ccccc2)nc(-c2ccccc2)n1)c1ccccc1,0% (inactive)
4,Cc1ccc(N2CCN(c3ccc(C)cc3)C2c2ccccn2)cc1,-6.85% (inactive)
5,CCOc1ccc(C(=O)Nc2c3c(nn2-c2ccccc2)CS(=O)(=O)C3)cc1,12.2% (inactive)
6,Cc1ccc(O)c(-c2cc(C(=O)NCc3ccccc3)[nH]n2)c1,-0.0227% (inactive)
7,CC(C)(C)NC(=O)CN(Cc1cccs1)C(=O)CNS(=O)(=O)c1ccccc1,-55.8% (active)
8,CN(C)CCNC(=O)c1cccc(-c2cnc3c(NC=O)cc(-c4cccc(C(F)(F)F)c4)cn23)c1,-107% (active)
9,O=C(O)CSc1nccc2ccccc12,-61.2% (active)
10,CCC(c1nnnn1Cc1ccccc1)N(Cc1cc2cc(OC)ccc2[nH]c1=O)CC1CCCO1 (centres undefined),0% (inactive)
11,COc1ccc(/C=C(\NC(=O)c2ccc(OC)c(OC)c2)C(=O)NCCc2c[nH]c3ccccc23)cc1,-11.1% (inactive)
12,Cc1cc(Cl)ccc1OCc1nc(-c2ccncc2)no1,-55.8% (active)
13,CCN(CC)c1ncnc2c1ncn2[C@H]1CN(Cc2cccs2)C[C@@H](CO)O1,-12% (inactive)
14,CC(C)C[C@H]1CN([C@@H](Cc2ccccc2)CN2CCC[C@@H]2CN2C(=O)C(=O)NC[C@@H]2Cc2ccc(O)cc2)C(=O)C(=O)N1CCc1ccccc1,0% (inactive)
15,Cc1cccc(C)c1NC(=O)C(c1cccc(F)c1)N1CCN(C)CC1 (centres undefined),-18.5% (inactive)
16,CCN(CC)CCCNC(=O)c1cc2c(=O)[nH]c3ccc(C)cc3c2s1,-65.6% (active)
17,O=C(Nc1ccccc1F)c1cc(S(=O)(=O)N2CCCCC2)cs1,6.67% (inactive)
18,O=C(CCCOc1ccc(Cl)cc1Cl)NNC(=O)C1CCC1,-7.73% (inactive)
19,CCc1nc2c(OCC(N)=O)cccn2c1N(C)C(=O)c1ccc(OC)cc1,3.49% (inactive)
20,COC(=O)c1ccc(NC(=O)c2ccccc2NS(=O)(=O)c2ccccc2)cc1,-61.7% (active)
21,CCN1C(=O)[C@@H]2[C@@H]3CN(S(=O)(=O)c4ccccc4C)[C@@H](c4ccc(Cl)cc4)[C@@H]3C(=O)C[C@@H]2C1=O,-15.9% (inactive)
22,O=C(NCc1ccccc1)C1C(=O)N(Cc2ccccc2)C(=O)C1C1(O)CCCC1 (centres undefined),-0.107% (inactive)
23,Cc1cc([N+](=O)[O-])ccc1NS(=O)(=O)c1ccccc1,26.9% (inactive)
24,O=C(Nc1nnc([C@H]2C[C@H](O)[C@@H](CO)O2)s1)c1cccc(Cl)c1,25.3% (inactive)

row,SMILES,activity change
1,COc1cccc(N(C(=O)c2snc(C(N)=O)c2N)C(C(=O)NCC2CCCO2)c2c[nH]c3ccccc23)c1 (centres undefined),-66.5% (active)
2,COCC1CCCCN1C(=O)c1cc(COc2ccc(C)c(C)c2)on1 (centres undefined),22.6% (inactive)
3,CC(=O)c1ccc(OCC(=O)N(C)C2CCS(=O)(=O)C2)cc1 (centres undefined),-0.496% (inactive)
4,OCC1OC(n2cnc3c(N4CCCC4)ncnc32)C(O)C1O (centres undefined),86.8% (inactive)
5,N#Cc1c(-c2ccc(F)cc2)nc(-c2ccccc2)[nH]c1=O,8.84% (inactive)
6,CC(/C=N/NC(=O)c1cc(-c2ccc3ccccc3c2)n[nH]1)=C\c1ccco1,-29.4% (inactive)
7,COc1cccc(CNC(=O)COC(=O)CN2C(=O)NC3(CCCCC3C)C2=O)c1 (centres undefined),8.38% (inactive)
8,COc1ccccc1CNCc1cccs1,10.3% (inactive)
9,CC(C)c1nccn1S(=O)(=O)c1cc([N+](=O)[O-])ccc1Cl,0% (inactive)
10,Cc1nc2ccccc2nc(C)c1=NOCc1ccc(Cl)cc1Cl,0% (inactive)
11,O=[N+]([O-])c1ccc(N/N=C/c2ccccc2)cc1,-59.6% (active)
12,O=C(/C=C\c1ccc2c(c1)OCO2)NC1(C(=O)Nc2ccc3c(c2)OCCO3)CCCCC1,-1.03% (inactive)
13,COc1ccc(-c2c(C#Cc3ccccc3)c3ccccc3n2C)cc1,-16.3% (inactive)
14,COc1cc(/C=N/O)cc(Br)c1OS(=O)(=O)c1ccc(C)cc1,-4.12% (inactive)
15,CC(C)(C)C(=O)N1CCC[C@@]1(CO)C(=O)O,1.41% (inactive)
16,O=C(OC(C(=O)NC1CCCC1)c1ccc(F)cc1)c1ccno1 (centres undefined),-4.45% (inactive)
17,CC(=O)NC(c1ccccc1)c1nc(-c2ccccc2C)cs1 (centres undefined),0.953% (inactive)
18,O=C(NCc1cccnc1)c1cc(C2CCCCN2C(=O)CCc2ccccc2)on1 (centres undefined),19.3% (inactive)
19,CC(C)CC1C(=O)N(Cc2cn(Cc3ccco3)nn2)CCS(=O)(=O)N1Cc1ccc(-c2ccc(Cl)c(Cl)c2)cc1 (centres undefined),-82.3% (active)
20,CCCCCc1c(-c2ccc(OC)c(OC)c2)ncn1CCc1ccccc1OC,-71.5% (active)
21,Cc1cccc(N(C(=O)Cc2cccs2)C(C(=O)NC2CCCC2)c2ccsc2)c1 (centres undefined),0% (inactive)
22,CCCc1cc(=O)[nH]c(SCC(=O)N2CCN(S(=O)(=O)c3ccc(C)cc3C)CC2)n1,0% (inactive)
